The record followed here is PubChem BioAssay AID651558 (National Center for Advancing Translational Sciences (NCATS), 2012).

About 480 (40%) of roughly 1,200 compounds were called active. About 29% were inconclusive and are not listed. Calls follow the shape of the dose curve; as a rule, active = well fitted inhibition curve with a large enough effect; inconclusive = small, poorly fitted or top-dose-only effect; inactive = no such curve, though single readings can be large or run the other way. This is one part of the list.
Potency is read from the fitted curve at half-maximal effect.

The nature of this assay: qHTS Assay to Find Inhibitors of Chronic Active B-Cell Receptor Signaling: Hit Validation in Primary Screen. Also: nearly all actives have a fitted effect of over 75% in size. To be noted: ABC-DLBCL IkB-luc/CBR ratio luminescence, 4 h; series mostly up to 46.1 µM. An outline of the steps: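 Concentration series (3 nM to 46 uM) tested on TMD8 cells induced with doxycycline for 4 h. Filter-corrected green (IkBa fusion) over red (unfused) luciferase signal; Data were normalised to 10 uM MG-132 and untreated cell wells.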
Turning to `Cc1csc(NC(=S)NC(=O)c2ccccc2)n1`, the Potency result was “inactive”.

As to `COc1ccc(NC(=S)N=Nc2c(O)[nH]c3ccccc23)cc1`, the Potency entry is “inactive”.

Take `COc1cc(OC)c2c(-c3cccc(-c4ccc(O)cc4)c3)cc(=O)oc2c1`: the Potency was 2.59 µM (active).

As to `COC(=O)c1[nH]c2c(c1C)C(=O)CC(c1ccccc1)C2` (configuration not stated), the Potency is 1.3 µM (active).

As to `COc1ccc(C(=O)/C=C/c2ccc(O)cc2)c2c1CC(O)C(C)(C)O2` (configuration not stated), the Potency is 20.6 µM (active).

As for `CCOC(=O)/C=C/C(=O)OCC(=O)Nc1ccc(OC)c(Cl)c1`, the Potency result is “inactive”.

For the compound `C=CCN(CC=C)C(=S)NC(=O)c1ccc(OC)cc1`, the Potency entry was “inactive”.

For the compound `COc1ccc(-c2nn(-c3ccccc3)cc2C(=O)NC(=S)NNC(=O)c2ccncc2)cc1`, the Potency entry was “inactive”.

Turning to `Cc1[nH][nH]c(=O)c1C(c1c(C)[nH][nH]c1=O)c1cn(Cc2ccc(F)cc2)c2ccccc12`, the Potency was 14.6 µM (active).

With `Cc1cccc(C)c1NC(=O)CNC(=O)CNC(=O)Cc1cccc2ccccc12`, the Potency result is “inactive”.

For `Cc1cc(C)c2cc(C=O)c(Cl)nc2c1`, the Potency is 3.66 µM (active).

Consider `COc1ccc(C2=NOC(C(=O)NCc3ccc(F)cc3)C2)cc1` (configuration not stated), for which the Potency was 18.4 µM (active).

Turning to `O=C(c1ccc(CS(=O)c2ccccc2Cl)o1)N1CCN(c2ccccc2)CC1` (configuration not stated), the Potency was 14.6 µM (active).

For `O=C(Oc1c(CN2CCOCC2)cc(Cl)c2cccnc12)c1cccs1`, the Potency entry was “inactive”.

Consider `COc1cc(OC)c2c(-c3cccc(-c4ccc(OC)c(F)c4)c3)cc(=O)oc2c1`, for which the Potency is 1.16 µM (active).

As for `CCn1c(=O)c([N+](=O)[O-])c(Cl)c2ccccc21`, the Potency is 6.51 µM (active).

Consider `COc1ccccc1-c1nnc(Nc2nc3c(OC)cccc3s2)o1`, for which the Potency is 0.366 µM (active).

With `CCOc1ncccc1C(=O)N1CCN(c2cccc(C)c2C)CC1`, the Potency is 5.8 µM (active).

As for `O=C(N/N=C/C(Br)=C\c1ccccc1)c1ccc2nc[nH]c2c1`, the Potency entry is “inactive”.

Consider `NS(=O)(=O)c1cc(C(=O)OCC(=O)N2CCc3ccccc3C2)ccc1Cl`, for which the Potency entry is “inactive”.

For `COc1cc(OC)c2c(-c3cccc(-c4sccc4C(C)=O)c3)cc(=O)oc2c1`, the Potency is 5.17 µM (active).

On to `CCOc1cc(C(=O)N/N=C/C(Br)=C/c2ccccc2)cc(OCC)c1OCC`, for which the Potency is 2.59 µM (active).

Turning to `CCn1c(O)c(N=NC(=S)NCC2CCCO2)c2ccccc21` (configuration not stated), the Potency entry is “inactive”.

For `CCCc1nnc(NC(=S)Nc2ccccc2)s1`, the Potency is 0.164 µM (active).

As for `O=C(CSc1cc(Cl)ccc1Cl)Nc1ccc(N2CCOCC2)cc1`, the Potency result was “inactive”.

As for `CNC(=S)N/N=C(\C)c1ccc(Cl)s1`, the Potency result was “inactive”.

For the compound `COc1cc2c(cc1OC)-c1cc(Nc3ccccc3C)nc(=O)n1CC2`, the Potency result is “inactive”.

For `COc1cc(OC)c2c(-c3cccc(-c4ccc(N(C)C)cc4)c3)cc(=O)oc2c1`, the Potency was 2.06 µM (active).

Consider `COc1cc(-c2c(-c3cc(OC)c(OC)c(OC)c3)noc2C)ccc1F`, for which the Potency was 1.3 µM (active).

With `CCOC(=O)c1[nH]c(C)c(C(=O)c2ccc(C)cc2)c1C`, the Potency entry was “inactive”.

For `COc1cc(OC)c2c(-c3cccc(-c4ccc(NC(C)=O)cc4)c3)cc(=O)oc2c1`, the Potency was 2.59 µM (active).

For the compound `COC(=O)CCC(=O)NC(=S)Nc1sc(C)c(C)c1C(N)=O`, the Potency was 4.61 µM (active).

Turning to `Oc1ccc(CNc2ccccc2F)c2cccnc12`, the Potency result is “inactive”.

`CCOC(=O)c1ccc(NC(=O)Nc2ccon2)cc1`: the Potency was 2.31 µM (active).

As for `O=C1NC(=Nc2ccc(O)cc2)S/C1=C\C=C\c1ccco1`, the Potency was 2.91 µM (active).

On to `COc1cc2c(cc1C1NC(=S)NC(C)=C1C(N)=O)CCCC2` (configuration not stated), for which the Potency result was “inactive”.

For the compound `Cc1cn(-c2cccnc2)c(C)c1CNC[C@H]1O[C@@H](n2cnc3c(N)ncnc32)[C@H](O)[C@@H]1O`, the Potency entry was “inactive”.

Take `CCN(CC(=O)Nc1cc(Cl)ccc1C)C(=O)C1CC1`: the Potency result is “inactive”.

In the case of `CCOc1c(Cl)cc(CNCC(C)C)cc1OC`, the Potency entry is “inactive”.

In the case of `Cc1cccc(C)c1OCC(=O)N/N=C/C=C/c1ccco1`, the Potency result was “inactive”.

As for `COc1ccc(CNc2nc(NCc3ccc(OC)cc3)c3ncn(C4CCCC4)c3n2)cc1`, the Potency is 2.31 µM (active).

On to `COc1ccc(-c2c(C)nn3c(N)c(C#N)cnc23)cc1OC`, for which the Potency was 20.6 µM (active).

As for `O=C(COc1ccc(Oc2ccccc2)cc1)NCc1cn2ccccc2n1`, the Potency was 11.6 µM (active).

Regarding `C=CCOc1c(OC)cc(/C=N/Nc2cccc(C(=O)O)c2)c(Br)c1Br`, the Potency is 2.91 µM (active).

Regarding `Cc1ccc(CCC(=O)Nc2ncc(Cc3cccc(Cl)c3Cl)s2)o1`, the Potency is 0.231 µM (active).

Consider `CCC(=NCCc1c(C)[nH]c2ccc(C)cc12)C1=C(O)CC(c2ccccc2)CC1=O` (configuration not stated), for which the Potency was 0.82 µM (active).

As for `OCC1OC(n2cnc3c(NC4CCCCC4)ncnc32)C(O)C1O` (configuration not stated), the Potency was 1.46 µM (active).

With `COc1ccc(N(C(=O)c2ccccc2C)S(=O)(=O)c2cccs2)cc1`, the Potency was 5.17 µM (active).

For the compound `COc1ccc(-c2cccc(-c3cc(=O)oc4cc(OC)cc(OC)c34)c2)cc1`, the Potency was 1.16 µM (active).

For `COCCNC(=S)N/N=C(\C)c1ccccc1F`, the Potency result is “inactive”.

With `OC(C#Cc1ccccn1)c1cccs1` (configuration not stated), the Potency entry is “inactive”.

On to `Cc1cc2c(cc(C(=O)OCC(=O)NCc3cccs3)n2C(C)C)o1`, for which the Potency is 8.2 µM (active).

With `Cc1ccc(-n2cc(CNCCc3ncc(C)[nH]3)c(-c3ccc(F)cc3)n2)cc1`, the Potency result is “inactive”.

As to `N#Cc1ccccc1NC(=O)c1cccc(COc2ccc(Cl)cc2Cl)c1`, the Potency entry is “inactive”.

As to `COc1cc(C(=O)N/N=C(\Cc2ncc[nH]2)c2ccccc2)cc(OC)c1OC`, the Potency result was “inactive”.

As to `O=S1(=O)N=C(Nc2nc3c(s2)CCCC3)c2ccccc21`, the Potency is 7.31 µM (active).

`COCCNC(=S)N/N=C(\C)c1ccc(Cl)s1`: the Potency entry is “inactive”.

Turning to `CCOc1cc(Br)c(C=O)cc1OCC`, the Potency was 6.51 µM (active).

`COc1cc(OC)c2c(-c3cccc(-c4cccc(N)c4)c3)cc(=O)oc2c1`: the Potency was 6.51 µM (active).

With `O=C(Nc1ncc(Cc2ccc(SC(F)F)cc2)s1)c1ccccc1`, the Potency was 18.4 µM (active).

`Cc1cc(C)nc(SCc2ccc(C(=O)N/N=C/c3cccnc3)cc2)n1`: the Potency entry was “inactive”.

For `CCc1nnc(NC(=S)Nc2ccccc2)s1`, the Potency is 0.651 µM (active).
